An excerpt weighted towards active compounds, which were near 9.2% of everything screened.
KDM4E inh: JMJD2E (human) inhibition. JMJD2E catalytic domain, FDH-coupled NADH fluorescence (FDH is formaldehyde dehydrogenase). hit rate 1.6% among 230,000. B2RXH2. Potency, µM (titrated, usually from 57.1 µM), for inactives: top-dose activity change, negative = inhibition, hits mostly inhibitors;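 note: 0% = wells with enzyme and -100% = buffer wells without enzyme; nearly all actives have a fitted effect of over 50% in size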
HPGD block: blocks human HPGD enzyme activity; purified HPGD, NADH fluorescence kinetic, PGE2 substrate; AID 894; Potency, µM, without a hit: top-dose activity change, negative = inhibition, most hits filed as inhibitors; hit rate 4.3% among 150,000; note: % is set by controls: 0 for no effect and ±100 for the full control effect
Target sequence (P15428 whole entry, looked up): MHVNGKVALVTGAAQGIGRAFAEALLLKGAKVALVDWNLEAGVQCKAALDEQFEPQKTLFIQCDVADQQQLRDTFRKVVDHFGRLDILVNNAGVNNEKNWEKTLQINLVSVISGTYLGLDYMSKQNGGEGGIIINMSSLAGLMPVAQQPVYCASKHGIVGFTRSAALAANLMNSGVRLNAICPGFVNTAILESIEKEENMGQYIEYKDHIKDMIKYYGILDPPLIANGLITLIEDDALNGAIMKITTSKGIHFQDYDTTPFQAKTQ
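NADH formation kinetics: reaction with 30 uM PGE2 and 1 mM NAD+ (final), 20 nM enzyme, Tris-HCl pH 8 with Tween 20, after 15 min compound preincubation at room temperature. Fluorescence change, last versus first of five reads.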
Lamin A splicing: changes lamin A minigene splicing in HeLa cells. HeLa LMNA splicing GFP/RFP minigene ratio, 48 h. AID 1487. hit rate 0.01% among 200,000. Potency, µM (doses to about 46.1 µM), inactives show at the highest dose ratio change, negative = inhibition, actives largely listed as inhibitors; active = well fitted inhibition curve with a large enough effect in the signal ratio, with a control signal flat, not every such curve was filed as active; inconclusive = small, poorly fitted or top-dose-only effect, or effect the other way, or a change in a side signal; the % refers to the signal ratio; note: % is set by controls: 0 for no effect and ±100 for the full control effect
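Read-out is the ratio of GFP to DsRed2 object intensity, acquired by 488 nm laser-scanning cytometry on HeLa lamin A-EGFP minigene reporter cells. Compound incubation 48 hrs at 37 °C in Opti-MEM with 2% FBS; DMSO 0.5% final.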
ALDH1A1 block: inhibitors of human aldehyde dehydrogenase 1A1; Purified ALDH1A1, NADH fluorescence, propionaldehyde substrate; P00352; hit rate 7.3% among 220,000; Potency, µM (highest dose often 75.3 µM), without a hit: at the top dose activity, negative = inhibition, actives largely listed as inhibitors; AID 1030;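 note: plate controls were no enzyme wells and a reference inhibitor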
Target sequence (P00352 whole entry, looked up): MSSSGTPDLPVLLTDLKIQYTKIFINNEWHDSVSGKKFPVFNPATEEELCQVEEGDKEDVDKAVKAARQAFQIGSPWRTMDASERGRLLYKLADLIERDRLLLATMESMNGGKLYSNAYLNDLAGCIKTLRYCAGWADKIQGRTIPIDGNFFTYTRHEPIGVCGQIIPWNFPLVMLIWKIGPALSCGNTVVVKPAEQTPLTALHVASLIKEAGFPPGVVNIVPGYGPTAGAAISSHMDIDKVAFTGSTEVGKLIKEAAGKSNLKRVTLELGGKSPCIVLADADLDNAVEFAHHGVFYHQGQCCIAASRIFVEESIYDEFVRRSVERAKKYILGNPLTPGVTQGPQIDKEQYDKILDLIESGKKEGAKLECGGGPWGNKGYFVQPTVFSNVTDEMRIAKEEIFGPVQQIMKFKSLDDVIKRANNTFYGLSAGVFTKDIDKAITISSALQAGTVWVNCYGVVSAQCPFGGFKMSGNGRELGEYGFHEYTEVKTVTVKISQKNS
HTT cytoprotect: protects HTT-Q103 PC12 cells, measured by ATP | AID 1471 | Potency, µM (doses to about 56.4 µM), without a hit: cytoprotection (ATP increase), actives largely listed as activators | hit rate 0.14% among 230,000 | PC12 HTT-Q103 induced, cytoprotection, ATP luminescence, 40 h; active = well fitted curve in the direction sought with a large enough effect; inconclusive = small, poorly fitted or top-dose-only effect, or another doubt; inactive = no such curve, though single readings can be large; an effect the other way counts as inactive or inconclusive; note: % of control where 0% means no effect; nearly all actives have a fitted effect of over 45% in size
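PC12 cells stably carrying ecdysone-inducible Htt exon 1 (Q103)–GFP were induced with 100 nM tebufenozide (final) alongside library compounds in a dose series. Cytoprotection was scored as retained ATP by ATPlite luminescence.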
HttQ103 aggreg: mutant huntingtin aggregation inhibition; PC12 HttQ103-GFP aggregates, Acumen cytometry, 40 h; Potency, µM (highest dose often 46.1 µM), for the others: at the top dose activity change, negative = inhibition, hits mostly inhibitors; hit rate 1.1% among 220,000; AID 1688; active = well fitted curve in the direction sought with a large enough effect; inconclusive = small, poorly fitted or top-dose-only effect, or another doubt; inactive = no such curve, though single readings can be large; an effect the other way counts as inactive or inconclusive; note: % is set by controls: 0 for no effect and ±100 for the full control effect; nearly all actives have a fitted effect of over 60% in size
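PC12 cells with ecdysone-inducible HTT exon1 Q103-GFP, induced by 100 nM tebufenozide, given compounds in a concentration series. GFP aggregates (1–25 um, 6 SD above background) counted in lysates by laser-scanning cytometry, 488 nm excitation.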
* marks the source's active call; other numbers are inactive results; ? = inconclusive; · = no result shown; ! = not confirmed by another sample; [ ] = remark or other dose. Unless noted, calls come from the whole dose curve; as a rule, active = well fitted inhibition curve with a large enough effect (not every such curve was filed as active); inconclusive = small, poorly fitted or top-dose-only effect, or another doubt; inactive = no such curve, though single readings can be large or run the other way. Potency is the fitted concentration of half-maximal effect.

SMILES | KDM4E inh | HPGD block | Lamin A splicing | ALDH1A1 block | HTT cytoprotect | HttQ103 aggreg
NC[C@@H]1O[C@H](OC2[C@@H](CO)O[C@@H](OC3[C@H](O)[C@H](N)C[C@H](N)[C@H]3OC3O[C@H](CO)[C@@H](O)[C@H](O)[C@@H]3N)[C@H]2O)C(N)[C@H](O)[C@@H]1O (some centres not stated) | · | · | -6.0% | · | 3.6% | 6.4%
CC1CN(C(=O)COC(=O)c2ccc(N)c([N+](=O)[O-])c2)CC(C)O1 (configuration not stated) | 4.3% | 28.2µM* | -3.9% | ? | ? | 4.9%
C(=N\Nc1nc(Nc2ccccc2)nc(N2CCCCC2)n1)/c1ccco1 | 0.1% | · | 3.2%[46 µM] | -6.2% | -0.2%[10 µM] | -16.3%[9.22 µM]
NCCc1cnc[nH]1 | 7.4% | -8.4% | 0.891µM*! | 1.2% | ? | -23.7%
Cc1c2oc3c(C)ccc(C(=O)N[C@@H]4C(=O)N[C@@H](C(C)C)C(=O)N5CCC[C@@H]5C(=O)N(C)CC(=O)N(C)[C@@H](C(C)C)C(=O)O[C@H]4C)c3nc-2c(C(=O)N[C@@H]2C(=O)N[C@@H](C(C)C)C(=O)N3CCC[C@@H]3C(=O)N(C)CC(=O)N(C)[C@@H](C(C)C)C(=O)O[C@H]2C)c(N)c1=O | ? | ? | · | ? | -157.0%[1.9 µM] | ·
Cc1nc2scc(-c3cccs3)c2c(=O)[nH]1 | -13.9% | 22.4µM* | -1.9% | 11.2µM* | -15.4% | 20.7%
O=C(CNC(=O)c1ccncc1)N/N=C/c1cc(Br)ccc1O | -1.8% | -10.3% | -16.9% | 1.1% | -41.1%[10 µM] | ?
CCOC(=O)C1(CCOc2ccccc2)CCN(Cc2ccc3nonc3c2)CC1 | -9.2% | · | · | 28.2µM* | 23.9%[10 µM] | 5.5%[9.22 µM]
NC(=O)C1CCCN(C(=S)NCc2ccc3c(c2)OCO3)C1 (configuration not stated) | 7.0% | · | · | 25.1µM* | -24.4% | 13.1%
CC(=O)NCCNc1ncnc2ccc(-c3cccc(NS(C)(=O)=O)c3)cc12 | · | · | 8.1% | -14.5% | -47.9% | ·
CCOC(=O)c1csc(NC(=O)CSc2nnnn2-c2ccc(OC)cc2)n1 | -3.1% | -3.2% | -5.9% | 4.7% | 2.5%[10 µM] | ?
O=C(CSC(=S)N1CCCCC1)Nc1ncc2c(n1)CC(c1ccco1)CC2=O (configuration not stated) | -0.1% | · | · | 3.98µM* | -18.4%[10 µM] | -15.8%[9.22 µM]
CSc1nc(NCCOCCO)c2sc3nc(-c4ccco4)c4c(c3c2n1)CCC4 | ? | ? | 5.7% | ? | -9.8% | ?
CN1/C(=C/C=N/NC(=O)c2ccc([N+](=O)[O-])cc2)C(C)(C)c2ccccc21 | ? | -18.0% | -1.9% | -7.8% | · | ?
Cc1ccc(NC(=O)Nc2ccnc(-c3cccnc3)n2)cc1 | -16.6% | · | · | -2.9% | 3.55µM* | ?
CCCCCCN1C=CC=C/C1=C/C=C(C#N)C#N | 0.3% | 11.2µM* | ? | 0.9% | · | 4.0%
O=C(CCC(=O)N1CCN(c2ccccc2F)CC1)c1ccc(F)cc1 | 10.8% | · | · | 6.5% | -1.1%[10 µM] | 15.1%[9.22 µM]
CCN(CC)c1ccc(/C=N/NC(=O)c2cccc(S(=O)(=O)Nc3ccccc3OC)c2)cc1 | ? | · | -3.3%[46 µM] | 10µM* | -1.2%[10 µM] | 3.6%
O=C(c1cc2cc([N+](=O)[O-])ccc2oc1=O)N1CCN(c2ncccn2)CC1 | 7.3% | -4.1% | 3.3% | -0.4% | ? | 0.708µM*
Cc1ccc(S(=O)(=O)Oc2ccc(/C=N/NC(=O)c3nn(C)cc3Cl)cc2)cc1 | -3.2% | -27.5% | -3.8% | ? | 7.3%[10 µM] | 8.7%
O=[N+]([O-])c1ccccc1NCCNS(=O)(=O)c1ccc(Cl)cc1 | -2.0% | -18.4% | ? | ? | 3.2%[10 µM] | -5.9%
N#C/C(=C/c1cn(CC(=O)O)c2ccccc12)C(=O)Nc1ccccc1 | ? | · | ? | 25.1µM* | 7.7%[10 µM] | 3.0%[9.22 µM]
CCn1ncc(Br)c1C(=O)Nc1nccs1 | -3.2% | 25.1µM* | -11.6% | -13.9% | -1.3%[10 µM] | -16.0%
CC1CCc2sc(C(=O)NN=C3CCC(c4ccccc4)CC3)cc2C1 (configuration not stated) | 3.5% | -16.5% | 6.1% | 1.26µM* | -5.7%[10 µM] | ?
C=CCn1c(SCC(=O)NCCCC)nc2scc(-c3ccco3)c2c1=O | -14.1% | -21.8% | -6.5% | 20µM* | -23.0%[10 µM] | -3.3%
SMILES | KDM4E inh | HPGD block | Lamin A splicing | ALDH1A1 block | HTT cytoprotect | HttQ103 aggreg
CCOC(=O)CSc1nc2cc(C(=O)N3CCC(C(N)=O)CC3)ccc2c(=O)n1-c1ccccc1 | 0.8% | -27.1% | 4.7% | 1.9% | -16.7% | 2.82µM*
CC[C@@]1([N+](=O)[O-])C[C@H]2C=C[C@@H]1C2 | · | -9.5% | · | 10.1%[13.5 µM] | 15.9%[10 µM] | ·
O=C(Oc1ccccc1/C=C\C(=O)c1cc2ccccc2o1)c1cccc(F)c1 | -1.2% | ? | ? | 8.91µM* | 8.4%[10 µM] | ?
CCOC(=O)CSc1nc2sc(C(=O)O)c(C)c2c(=O)[nH]1 | -28.2% | -27.0% | -5.5% | -2.7% | -6.7% | -11.8%
C=CCNC(=O)N1CCc2nc(-c3ccccc3)c3c(c2C1)CO[C@@H](C)C3 | -0.4%[11.4 µM] | 7.0% | 0.2%[9.22 µM] | -4.6%[13.5 µM] | -3.8%[10 µM] | ·
CCOc1ccccc1C(=O)NC1CCN(Cc2nnnn2C2CCCC2)CC1 | -0.4% | -6.8% | 9.9% | 28.2µM* | -8.3%[10 µM] | -2.7%
COc1ccc(-n2nnc3c(=O)n(Cc4cccc(C)c4)cnc32)cc1 | -10.5% | 15.8µM* | 13.4% | -14.7% | -20.5%[0.074 µM] | 21.4%
O=[N+]([O-])c1ccc(C=Nc2ccc(Cl)c([N+](=O)[O-])c2)s1 | 14.1µM* | · | ? | 14.1µM* | -35.3%[1.9 µM] | 41.7%[9.22 µM]
O=C(CSc1nnc(Cn2nnc3ccccc32)o1)N(Cc1ccc(Cl)cc1)c1ccccc1 | 4.0% | -20.6% | ? | -15.2% | -12.8% | 7.08µM*
O=C(Nc1ccc(F)cc1Cl)c1cnc(N2CCOCC2)c2ccccc12 | · | · | -7.1%[46 µM] | · | · | ·
C1CCC2(CC1)C1=C(CCCC1)Nc1nnnn12 | 1.2% | 2.0% | 8.8% | 28.2µM* | -4.8% | -2.7%
COC(=O)CNC(=O)CSc1nc(N)cc(=O)[nH]1 | -4.8% | -10.0% | -2.9% | 14.3% | 23.8% | 1.0%
O=C(CNC(=S)N(Cc1ccccc1)Cc1cccnc1)NC1CCCCC1 | 5.3% | -4.2% | -5.4% | 12.6µM* | -16.5%[10 µM] | 15.8%
N#C/C(=C\c1ccccc1[N+](=O)[O-])c1nc(C2CC2)cs1 | -5.2% | -26.7% | -10.8% | 10µM* | -1.2%[10 µM] | 2.1%
Cc1ccc(NC(=O)c2c(C(=O)Nc3ccccc3)sc3nc(C)cc(=O)n23)cc1 | -1.2% | · | 20.5%[46 µM] | 4.47µM* | -20.5% | ?
CCC(=O)Nc1ccccc1C(=O)OCc1ccc(C(=O)c2ccccc2)cc1 | -4.0% | 14.1µM* | 10.1% | ? | -40.6% | ?
Cc1ccccc1C(=N)c1ccccc1Cc1cccc2ccccc12 | · | -7.3% | · | -1.5%[13.5 µM] | 4.0%[10 µM] | ·
O=C1/C(=C/c2ccccc2[N+](=O)[O-])COc2ccccc21 | 8.4% | · | ? | ? | ? | ?

Screening results: PubChem BioAssay, National Center for Advancing Translational Sciences (NCATS)
